Most compounds without a hit are left out; they make up all but 1.2% or so of the library.
TNFa cytotox = HUVEC cytotoxicity counter-screen, TNF alpha stimulated. HUVEC TNFalpha-stimulated, Hoechst cell count, imaging. cell count reduction, % at 2 µM. 93,000 compounds, 0.17% hits;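 active = cell count reduction exceeding the screen mean by over 5 SD, scaled to untreated wells per plate, cut at about 78% in these data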;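 also: cells counted after 24 h of TNF alpha exposure following the 1 h pretreatment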
Phagocyt inh = macrophage phagocytosis inhibition; J774A.1 macrophage IgG-bead phagocytosis, imaging; 110,000 compounds, 0.07% hits; inhibition, % at 5 µM;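 active = inhibition above the mean of the plate negative controls plus 5 SD, cut at about 13% in these data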;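 also: phagocytic index as fraction of beads internalized from green versus red external bead signal; plate controls were DMSO negative control for no effect and cytochalasin-D positive control for full effect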
F-actin modifier = cytoskeleton assembly modification; 91,000 compounds, 0.18% hits; AID 836; inhibition, % at 2 µM; HUVEC TNFa F-actin phalloidin imaging, high content;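 active = inhibition above the batch mean plus 3 SD and confirmed as a hit by visual image inspection, cut at about 30% in these data, passing the limit was not always enough; inconclusive = above the inhibition threshold but rejected on visual inspection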
E-sel TNF inh = blocks E-selectin expression induced by TNF alpha. HUVEC TNFa-induced E-selectin immunofluorescence, high content. 120,000 compounds, 0.71% hits. inhibition, % at 2 µM. AID 1246;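 active = inhibition above the batch mean plus 3 SD, and confirmed as a hit on visual image review, cut at about 43% in these data; inconclusive = passes the inhibition cutoff but fails visual image review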;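 also: 0% = TNF-stimulated DMSO wells and 100% = unstimulated control wells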
VCAM1 TNFa inh = reduces TNF alpha induced VCAM1 expression in HUVEC. HUVEC TNFa-induced VCAM-1 immunofluorescence, high-content imaging. inhibition, % at 2 µM. 95,000 compounds, 0.48% hits;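 active = inhibition above the batch mean plus 3 SD, with images confirmed as a hit by eye, cut at about 37% in these data; inconclusive = inhibition above that limit but hit not confirmed in images; inactive = inhibition not above that limit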;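 also: 0% = TNF-stimulated DMSO wells and 100% = unstimulated control wells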
sdo1 growth = compounds rescuing growth of sdo1-depleted yeast, bone marrow failure model | S. cerevisiae sdo1-depleted JHY4D growth rescue, OD600 30 h; stronger effect = higher value; pdr5 snq2 efflux-pump mutant strain | z-score at 10 µM | 140,000 compounds, 0.21% hits;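 active = z-score above 3 at both the 24 hr and the 30 hr optical density reads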;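 also: z-score against mean and SD of all compound wells on the same plate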
sdo1 rescue conf = confirmation of growth rescue in SDO1-depleted yeast, bone marrow failure; S. cerevisiae JHY4D (SDO1-depleted) growth rescue, OD600, 30 h; stronger effect = higher value; efflux-deficient strain, SNQ2 and PDR5 mutated; OD recovery (test concentration not listed); 440 compounds, 44% hits; AID 949; shares compounds with sdo1 growth;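 active = yeast growth recovered at 30 hours, either rising with dose fitted slope above 0.001 or with average optical density gain above 0.07, some results past the limit were not filed as active; inactive = growth falling with dose or no effect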;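 also: gain in OD600 from 0 h to 30 h averaged across all seven doses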
The depositor's hits bear a star; u = inconclusive; x = no result shown; [ ] = remark or other dose.

SMILES	TNFa cytotox	Phagocyt inh	F-actin modifier	E-sel TNF inh	VCAM1 TNFa inh	sdo1 growth	sdo1 rescue conf
c1cnc(N2CCSCC2)nc1	-21.9	-0.6	-15.3	x	2.1	8.91*	0.0519
COc1ccccc1-n1c(SCC(=O)Nc2cccc3ccccc23)nc(O)cc1=O	3.7	190.4*	-4.6	38.2	17.8	3.28	x
Cc1ccnc(NC(=O)c2sc3ccccc3c2Cl)c1	x	x	x	19.6	x	3.91*	0.128*
CN(C(=S)NC(=O)c1ccc(Br)o1)c1ccccc1	x	-3.6	x	-16.5	x	-0.18	x
COc1ccc(/C=N/N2C(=O)C3C4C=CC(CC4)C3C2=O)c(OC)c1 (centres undefined)	x	x	x	-46.0	x	x	x
O=S(=O)(O)c1nc2ccccc2n1CCOc1ccccc1	-12.1	0.6	-5.7	-12.1	20.4	8.33*	0.0354
CC1(c2ccc(C#N)cc2)NC(=O)N(CC(=O)Nc2cc(S(=O)(=O)N3CCOCC3)ccc2Cl)C1=O (centres undefined)	x	x	x	25.4	x	x	x
CCOC(=O)c1c(NC(=O)CSc2nnc(-c3ccccc3)n2CC)sc(C(C)=O)c1C	-40.7	-0.5	18.8	99.7*	4.0	-0.06	x
CC(=O)C1C(c2ccc(F)cc2)C2C(C)=NN=C2CC1(C)O (centres undefined)	x	-0.6	x	x	x	9.66*	0.0723*
COc1cccc(/C(O)=C2/C(=O)C(=O)N(Cc3cccnc3)C2c2ccco2)c1 (centres undefined)	10.3	x	-15.7	-23.0	4.4	0.45	x
CNC(=O)CCn1nc(-c2ccccc2)c2ccccc2c1=O	-18.1	-0.9	37.9	0.6	12.1	0.12	x
Nc1cccc(S(=O)(=O)Nc2ccccc2)c1	x	x	x	-23.1	x	x	x
CCOc1ccc(NC(=O)CSc2nnc(COc3c(C)cccc3C)o2)cc1	-3.9	-0.5	-8.6	x	10.3	-0.13	x
Cc1ccc(N(Cc2ccc(C(=O)NCCSc3ccccn3)cc2)S(C)(=O)=O)cc1C	x	-3.7	x	2.4	x	7.24*	0.103*
O=C(CSc1nnc(-c2ccco2)o1)c1ccccc1	-12.4	2.2	58.0	12.7	20.4	1.23	0.035
COC(=O)COc1ccc2occ(C(C)=O)c2c1	-19.8	1.8	-7.6	x	-33.0	3.63*	0.113*
CC(=O)N(c1c(C)n(C)n(-c2ccccc2)c1=O)C1(C(=O)NC2CCCCC2)CCCCC1	-16.8	x	1.4	-0.6	12.9	0.61	x
Cc1ccc(C(=O)NCCCN2CCOCC2)o1	x	x	x	-56.1	x	2.31	0.0459
COc1ccc2cc(/C=N/NC(=O)CN(c3ccccc3C)S(=O)(=O)c3ccccc3)c(Cl)nc2c1	x	-0.7	x	x	x	-0.19	x
O=C(O)CCCn1nc(C(F)(F)F)c2c1CCCCC2	-16.1	0.1	-4.8	x	5.0	3.39*	0.0614*
CN(C(=O)Cn1cccc1C1=NC(c2ccccc2)CO1)c1ccccc1 (centres undefined)	x	x	x	4.6	x	x	x
COc1ccc(CC(NC(C)=O)C(=O)NC2CCN(S(=O)(=O)c3cccc4ccccc34)CC2)cc1OC (centres undefined)	-1.4	-0.9	-2.7	-10.9	1.6	2.13	0.0971*
O=C1COc2ccc(C(=O)COC(=O)c3ccc4ccccc4n3)cc2N1	-18.0	0.3	-4.4	x	-2.4	1.69	0.0985*
Cc1nn(C)c(C)c1S(=O)(=O)N1CCCC(C(=O)NC2CCCCCC2)C1 (centres undefined)	x	-0.5	x	32.5	x	2.38	0.0833*
N#Cc1ccc(N/N=C/c2cn(-c3ccccc3)nc2-c2ccccc2)c([N+](=O)[O-])c1	x	x	x	x	x	0.62	0.0257
O=C(NCCN1CCOCC1)c1c[nH]c2ccc(S(=O)(=O)N3CCOCC3)cc2c1=O	x	-4.1	x	-19.8	x	0.26	x
O=S(=O)(Nc1nc2ccccc2nc1Nc1cccc(S(=O)(=O)N2CCCCC2)c1)c1ccccc1	x	-5.1	x	26.6	x	-0.09	x
CCN1CCN(Cc2c(C)[nH]c3ccc(C(=O)OC)cc3c2=O)CC1	-26.4	-0.9	8.1	-15.2	96.0*	0.25	x
Cc1cc(-c2ccccc2)n2nc(C)c(C#N)c2n1	-3.9	4.0	-4.7	1.4	1.8	12.3*	0.067
